# PubChem BioAssay AID1159580 (chemical genetic matrix, 2015)
# Among all 5,500 compounds or so, about 2,000 (36%) were called active. Not shown: some 18% with an inconclusive outcome. Some of the results follow. Unmarked numbers belong to inactive results. No stated cut-off is given here; in the data, active means normalized growth mostly below about 0.91 (no sharp cut-off); inconclusive means no clear call, values can overlap the other calls; inactive means mostly above about 0.92.
# Experiment: chemical genetic growth profiling, strain panel (AID 1159580);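 further: tested at 20 µM; growth read once vehicle control cultures reached saturation at 30 °C; 1 = growth at the plate median or of vehicle wells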
# Settings: S. cerevisiae deletion strains, growth OD
smiles,measurement,setting,value
O=c1cc(CSc2ccc(Cl)cc2)c2ccc(O)cc2o1,normalized growth,"locus YAR019C, strain CDC15, stronger effect = lower value",0.937
same,normalized growth,"locus YBL105C, strain PKC1, stronger effect = lower value",0.963
same,normalized growth,"locus YBR135W, strain CKS1, stronger effect = lower value",0.944
same,normalized growth,"locus YBR136W, strain MEC1, stronger effect = lower value",0.949
same,normalized growth,"locus YBR160W, strain CDC28, stronger effect = lower value",0.96
same,normalized growth,"locus YDL017W, strain CDC7, stronger effect = lower value",0.964
same,normalized growth,"locus YDL028C, strain MPS1, stronger effect = lower value",0.956
same,normalized growth,"locus YDL101C, strain DUN1, stronger effect = lower value",0.974
same,normalized growth,"locus YDL108W, strain KIN28, stronger effect = lower value",0.955
same,normalized growth,"locus YDL132W, strain cdc53, stronger effect = lower value",0.944
same,normalized growth,"locus YDL214C, strain PRR2, stronger effect = lower value",0.738
same,normalized growth,"locus YDR052C, strain DBF4, stronger effect = lower value",0.962
same,normalized growth,"locus YDR054C, strain cdc34, stronger effect = lower value",0.937
same,normalized growth,"locus YDR226W, strain ADK1, stronger effect = lower value",0.959
same,normalized growth,"locus YDR477W, strain SNF1, stronger effect = lower value",0.674 (active)
same,normalized growth,"locus YER123W, strain YCK3, stronger effect = lower value",0.565 (active)
same,normalized growth,"locus YER133W, strain GLC7, stronger effect = lower value",0.572 (active)
same,normalized growth,"locus YFL009W, strain cdc4, stronger effect = lower value",0.935
same,normalized growth,"locus YFL029C, strain CAK1, stronger effect = lower value",0.943
same,normalized growth,"locus YFR003C, strain YPI1, stronger effect = lower value",0.959
same,normalized growth,"locus YFR019W, strain FAB1, stronger effect = lower value",0.826
same,normalized growth,"locus YFR028C, strain CDC14, stronger effect = lower value",0.954
same,normalized growth,"locus YGR040W, strain KSS1, stronger effect = lower value",0.631 (active)
same,normalized growth,"locus YGR052W, strain FMP48, stronger effect = lower value",0.436 (active)
same,normalized growth,"locus YGR092W, strain DBF2, stronger effect = lower value",0.63
same,normalized growth,"locus YHR030C, strain SLT2, stronger effect = lower value",0.452 (active)
same,normalized growth,"locus YHR079C, strain IRE1, stronger effect = lower value",0.405 (active)
same,normalized growth,"locus YHR082C, strain KSP1, stronger effect = lower value",0.472 (active)
same,normalized growth,"locus YHR205W, strain SCH9, stronger effect = lower value",0.759
same,normalized growth,"locus YIL147C, strain SLN1, stronger effect = lower value",0.95
same,normalized growth,"locus YJL095W, strain BCK1, stronger effect = lower value",0.432 (active)
same,normalized growth,"locus YJL128C, strain PBS2, stronger effect = lower value",0.92
same,normalized growth,"locus YJL157C, strain FAR1, stronger effect = lower value",0.737
same,normalized growth,"locus YJR016C, strain ILV3, stronger effect = lower value",0.945
same,normalized growth,"locus YJR066W, strain TOR1 (second series), stronger effect = lower value",0.738
same,normalized growth,"locus YJR066W, strain TOR1, stronger effect = lower value",0.534
same,normalized growth,"locus YKL048C, strain ELM1, stronger effect = lower value",0.656 (active)
same,normalized growth,"locus YKL067W, strain YNK1, stronger effect = lower value",0.732 (active)
same,normalized growth,"locus YKL101W, strain HSL1, stronger effect = lower value",0.682 (active)
same,normalized growth,"locus YKL193C, strain SDS22, stronger effect = lower value",0.947
same,normalized growth,"locus YKL203C, strain TOR2, stronger effect = lower value",0.66 (active)
same,normalized growth,"locus YLR113W, strain HOG1, stronger effect = lower value",0.265 (active)
same,normalized growth,"locus YLR133W, strain CKI1, stronger effect = lower value",0.747
same,normalized growth,"locus YLR403W, strain SFP1, stronger effect = lower value",0.639 (active)
same,normalized growth,"locus YML070W, strain DAK1, stronger effect = lower value",0.666 (active)
same,normalized growth,"locus YMR001C, strain CDC5, stronger effect = lower value",0.944
same,normalized growth,"locus YMR205C, strain PFK2 (second series), stronger effect = lower value",0.748
same,normalized growth,"locus YMR277W, strain FCP1, stronger effect = lower value",0.928
same,normalized growth,"locus YNL006W, strain LST8, stronger effect = lower value",0.958
same,normalized growth,"locus YNL020C, strain ARK1, stronger effect = lower value",0.719
same,normalized growth,"locus YNL161W, strain CBK1, stronger effect = lower value",0.947
same,normalized growth,"locus YNL183C, strain NPR1, stronger effect = lower value",0.434 (active)
same,normalized growth,"locus YNL207W, strain RIO2, stronger effect = lower value",0.946
same,normalized growth,"locus YNL222W, strain SSU72, stronger effect = lower value",0.944
same,normalized growth,"locus YNL307C, strain MCK1 (second series), stronger effect = lower value",0.686
same,normalized growth,"locus YOL078W, strain AVO1, stronger effect = lower value",0.939
same,normalized growth,"locus YOL136C, strain PFK27, stronger effect = lower value",0.748
same,normalized growth,"locus YOR061W, strain CKA2, stronger effect = lower value",0.712
same,normalized growth,"locus YOR119C, strain RIO1, stronger effect = lower value",0.654 (active)
same,normalized growth,"locus YOR231W, strain MKK1, stronger effect = lower value",0.444 (active)
same,normalized growth,"locus YOR329C, strain SCD5, stronger effect = lower value",0.955
same,normalized growth,"locus YPL031C, strain PHO85, stronger effect = lower value",0.497 (active)
same,normalized growth,"locus YPL153C, strain RAD53, stronger effect = lower value",0.442 (active)
same,normalized growth,"locus YPL204W, strain HRR25, stronger effect = lower value",0.574 (active)
same,normalized growth,"locus YPL209C, strain IPL1, stronger effect = lower value",0.955
same,normalized growth,"locus YPL256C, strain CLN2, stronger effect = lower value",0.41 (active)
same,normalized growth,"locus YPR025C, strain CCL1, stronger effect = lower value",0.952
same,normalized growth,"locus YPR106W, strain ISR1, stronger effect = lower value",0.952
same,normalized growth,"locus YPR111W, strain DBF20, stronger effect = lower value",0.951
same,normalized growth,"strain NNK1, stronger effect = lower value",0.948
same,normalized growth,"strain TSCII, stronger effect = lower value",0.934
COC1CC(OC2CCC3(C)C(CCC4C3CCC3(C)C(C5=CC(=O)OC5)C(OC(C)=O)CC43O)C2)OC(C)C1O (stereo not drawn),normalized growth,"locus YAL021C, strain ccr4, stronger effect = lower value",0.998
same,normalized growth,"locus YAL026C, strain drs2, stronger effect = lower value",1.02
same,normalized growth,"locus YAL030W, strain snc1, stronger effect = lower value",1.01
same,normalized growth,"locus YBL061C, strain skt5, stronger effect = lower value",1.02
same,normalized growth,"locus YBR009C, strain hhf1, stronger effect = lower value",1.02
same,normalized growth,"locus YBR023C, strain chs3, stronger effect = lower value",1.02
same,normalized growth,"locus YBR171W, strain sec66, stronger effect = lower value",1.03
same,normalized growth,"locus YBR231C, strain swc5, stronger effect = lower value",1.02
same,normalized growth,"locus YBR279W, strain paf1, stronger effect = lower value",1.01
same,normalized growth,"locus YCL011C, strain gbp2, stronger effect = lower value",1.02
same,normalized growth,"locus YCL016C, strain dcc1, stronger effect = lower value",1.01
same,normalized growth,"locus YCL061C, strain MRC1, stronger effect = lower value",1.02
same,normalized growth,"locus YCL069W, strain vba3, stronger effect = lower value",1.02
same,normalized growth,"locus YCR088W, strain abp1, stronger effect = lower value",1.02
same,normalized growth,"locus YDL005C, strain med2, stronger effect = lower value",1.03
same,normalized growth,"locus YDL040C, strain nat1, stronger effect = lower value",1.01
same,normalized growth,"locus YDR001C, strain nth1, stronger effect = lower value",1.02
same,normalized growth,"locus YDR069C, strain doa4, stronger effect = lower value",1.01
same,normalized growth,"locus YDR137W, strain rgp1, stronger effect = lower value",1
same,normalized growth,"locus YDR159W, strain sac3, stronger effect = lower value",1.04
same,normalized growth,"locus YDR195W, strain ref2",1.03
same,normalized growth,"locus YDR297W, strain sur2, stronger effect = lower value",1.03
same,normalized growth,"locus YDR334W, strain swr1, stronger effect = lower value",1.03
same,normalized growth,"locus YDR335W, strain msn5, stronger effect = lower value",1.03
same,normalized growth,"locus YDR392W, strain spt3, stronger effect = lower value",0.984
same,normalized growth,"locus YEL003W, strain gim4, stronger effect = lower value",1.02
same,normalized growth,"locus YEL037C, strain rad23, stronger effect = lower value",1.02
same,normalized growth,"locus YEL061C, strain CIN8 (second series), stronger effect = lower value",1.02
same,normalized growth,"locus YER015W, strain faa2, stronger effect = lower value",1.02
same,normalized growth,"locus YER016W, strain bim1, stronger effect = lower value",1.02
same,normalized growth,"locus YER111C, strain swi4, stronger effect = lower value",1.03
same,normalized growth,"locus YER155C, strain BEM2 (second series), stronger effect = lower value",1.03
same,normalized growth,"locus YFR010W, strain ubp6, stronger effect = lower value",1.03
same,normalized growth,"locus YGL167C, strain pmr1, stronger effect = lower value",1.02
same,normalized growth,"locus YGL173C, strain kem1, stronger effect = lower value",1.03
same,normalized growth,"locus YGL227W, strain vid30, stronger effect = lower value",1.02
same,normalized growth,"locus YGL240W, strain doc1, stronger effect = lower value",1.01
same,normalized growth,"locus YGL253W, strain hxk2, stronger effect = lower value",1.03
same,normalized growth,"locus YHR013C, strain ard1, stronger effect = lower value",1.03
same,normalized growth,"locus YHR027C, strain rpn1, stronger effect = lower value",1.03
same,normalized growth,"locus YHR142W, strain chs7, stronger effect = lower value",1.02
same,normalized growth,"locus YJL092W, strain hpr5, stronger effect = lower value",1.03
same,normalized growth,"locus YJL095W, strain BCK1 (second series), stronger effect = lower value",1.01
same,normalized growth,"locus YJL115W, strain asf1, stronger effect = lower value",1.03
same,normalized growth,"locus YJL129C, strain trk1, stronger effect = lower value",1.02
same,normalized growth,"locus YJL154C, strain vps35, stronger effect = lower value",1.02
same,normalized growth,"locus YJL164C, strain tpk1, stronger effect = lower value",1
same,normalized growth,"locus YJL166W, strain qcr8, stronger effect = lower value",1.03
same,normalized growth,"locus YJL187C, strain SWE1, stronger effect = lower value",1.01
same,normalized growth,"locus YKL160W, strain elf1, stronger effect = lower value",1.01
same,normalized growth,"locus YKR026C, strain gcn3, stronger effect = lower value",1.02
same,normalized growth,"locus YKR091W, strain srl3, stronger effect = lower value",1.01
same,normalized growth,"locus YLL001W, strain dnm1, stronger effect = lower value",1.02
same,normalized growth,"locus YLL026W, stronger effect = lower value",1.02
same,normalized growth,"locus YLL041C, strain sdh2, stronger effect = lower value",1.02
same,normalized growth,"locus YLR027C, strain aat2, stronger effect = lower value",1.01
same,normalized growth,"locus YLR221C, strain rsa3, stronger effect = lower value",1.03
same,normalized growth,"locus YLR258W, strain gsy2, stronger effect = lower value",1.01
same,normalized growth,"locus YLR262C, strain YPT6 (second series), stronger effect = lower value",1.04
same,normalized growth,"locus YLR320W, strain mms22, stronger effect = lower value",1.01
same,normalized growth,"locus YLR342W, strain FKS1, stronger effect = lower value",1.02
same,normalized growth,"locus YLR357W, strain rsc2, stronger effect = lower value",1.06
same,normalized growth,"locus YLR370C, strain arc18, stronger effect = lower value",1.02
same,normalized growth,"locus YLR384C, strain iki3, stronger effect = lower value",1.02
same,normalized growth,"locus YML120C, strain ndi1, stronger effect = lower value",1.01
same,normalized growth,"locus YMR058W, strain fet3, stronger effect = lower value",1.04
same,normalized growth,"locus YMR125W, strain sto1, stronger effect = lower value",1.02
same,normalized growth,"locus YMR129W, stronger effect = lower value",1.01
same,normalized growth,"locus YMR205C, strain PFK2, stronger effect = lower value",1.01
same,normalized growth,"locus YMR231W, strain pep5, stronger effect = lower value",1.02
same,normalized growth,"locus YNL071W, strain lat1, stronger effect = lower value",1.02
same,normalized growth,"locus YNL209W, strain ssb2, stronger effect = lower value",1.01
same,normalized growth,"locus YNL248C, strain rpa49, stronger effect = lower value",0.939
same,normalized growth,"locus YNL322C, strain KRE1 (second series), stronger effect = lower value",1.03
same,normalized growth,"locus YNR049C, strain mso1, stronger effect = lower value",1.01
same,normalized growth,"locus YOR001W, strain rrp6, stronger effect = lower value",1.02
same,normalized growth,"locus YOR070C, strain gyp1, stronger effect = lower value",1.03
same,normalized growth,"locus YOR080W, strain dia2, stronger effect = lower value",1.02
same,normalized growth,"locus YOR083W, strain WHI5, stronger effect = lower value",1
same,normalized growth,"locus YOR106W, strain vam3, stronger effect = lower value",1.01
same,normalized growth,"locus YOR265W, strain rbl2, stronger effect = lower value",1.01
same,normalized growth,"locus YOR270C, strain vph1, stronger effect = lower value",1.02
same,normalized growth,"locus YOR290C, strain snf2, stronger effect = lower value",0.986
same,normalized growth,"locus YPL051W, strain arl3, stronger effect = lower value",1.01
same,normalized growth,"locus YPL078C, strain atp4, stronger effect = lower value",1.01
same,normalized growth,"locus YPL106C, strain sse1, stronger effect = lower value",1.01
same,normalized growth,"locus YPL240C, strain hsp82, stronger effect = lower value",1.02
